Bioassay records (PubChem)
A selection: hits, their analogues and other compounds. The true share with any hit is near 2.3%.
Nrf2 activator: activates Nrf2 signaling; Potency, µM (doses to about 46.1 µM), inactives show top-dose activation, usual class: activators; 0.31% of 410,000 active; AREc32 ARE-luciferase reporter (MCF7-derived line), luminescence, 24 h; also: % of control where 0% means no effect; nearly all actives have a fitted effect of over 65% in size
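AREc32_Fluc, 1000 cells/well, OPTI-MEM + 5% FBS, o/n 37 deg C 5% CO2; 23 nL cpd by pin tool, 24 hr; Steady-Glo 30 min RT, luminescence.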
Nrf2 inh: Nrf2 pathway inhibition | A549 ARE-Fluc reporter, luciferase luminescence, 18-24 h | Potency, µM (titrated, usually from 46 µM), without a hit: top-dose activity change, negative = inhibition, actives largely listed as inhibitors | 2.1% of 360,000 active | AID 504444; also: % is scaled to controls: 0 for no effect and ±100 for the full control effect; nearly all actives have a fitted effect of over 60% in size
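Concentration-response testing used A549 ARE_Fluc cells at 5000 cells/well. Following an 18-24 h compound incubation, viability was read by fluorescence (Ex 405/Em 525) and luciferase output by luminescence.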
Rango complex inh: Rango-importin beta binding inhibition. Q14974. Rango CFP/YFP FRET sensor + importin beta, 45 min. Potency, µM (titrated, usually from 92.2 µM), without a hit: top-dose inhibition of complex formation. 0.031% of 340,000 active; calls by dose curve;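 also: 0% = DMSO wells and 100% = buffer wells lacking importin beta; nearly all actives have a fitted effect of over 15% in size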
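FRET biosensor (snurportin 1 IBB flanked by EYFP and cerulean), 50 nM, with compound 5 min, then 0.125 microM importin beta in PBS, 1 mM DTT, 0.02% Tween-20, 0.1% BSA. CFP/YFP ratio read after 45 min at room temperature; pre-read flags interference.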
Rango release inh: prevents RanGTP from dissociating the Rango-importin beta complex | Biochemical FRET Rango-importin beta, RanGTP-induced dissociation | 0.071% of 340,000 active | O95149+P62826 | Potency, µM (highest dose often 46.1 µM), for the others: at the top dose activity change, negative = inhibition | AID 540253; calls by dose curve; also: % of control where 0% means no effect; nearly all actives have a fitted effect of over 45% in size
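Rango (0.1 uM)–importin beta (0.25 uM) complex; RanGTP-RCC1 trigger; 45 min RT; CFP/YFP FRET read.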
A549 viability: counter-screen for Nrf2 inhibitors: cytotoxicity in A549 cells; Potency, µM (top dose mostly 46 µM), for the others: at the top dose activity change, negative = cytotoxicity, most hits filed as inhibitors; A549 ARE-Fluc cells, CellTiter-Fluor viability, 18-24 h; 0.16% of 390,000 active; AID 504648; also: % is scaled to controls: 0 for no effect and ±100 for the full control effect
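Cytotoxicity counterscreen: CellTiter-Fluor fluorescence was measured in A549 ARE_Fluc cells after 18-24 h of compound exposure in a concentration series. The subsequent BugLite luminescent read reports ARE-luciferase activity.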
* marks the source's active call; other numbers are inactive results; ? = inconclusive; · = no result shown; [ ] = dose if it differs, or a comment. Unless noted, calls follow the shape of the dose curve; as a rule, active = well fitted curve in the direction sought with a large enough effect; inconclusive = small, poorly fitted or top-dose-only effect, or another doubt; inactive = no such curve, though single readings can be large; an effect the other way counts as inactive or inconclusive. Potency is read from the fitted curve at half-maximal effect.

SMILES	Nrf2 activator	Nrf2 inh	Rango complex inh	Rango release inh	A549 viability
C[C@@H](Nc1nc(Cl)nc2nc[nH]c12)c1ccccc1	·	?	·	·	4%
COc1ccc(CNc2nc3c(c(=O)n(Cc4ccc(Br)cc4)c(=O)n3C)n2C)cc1	0%	18µM*	5%	-6%	-25%
COc1ccccc1OCc1cc(C(=O)N2CCN(C)C(c3ccccc3)C2)no1 (centres undefined)	5%	?	-2%	-10%	6%
CC1C(=O)OC(c2ccc(Cl)cc2)C(C)(C)C1=O (centres undefined)	0%	-6%	1%	3%	-1%
CCc1ccccc1Nc1nc2ccccc2[nH]1	0%	15µM*	0%	0%	-1%
COc1ccc(C(=O)NC(=S)NNC(=O)COc2ccccc2)cc1	0%	?	0%	-8%	2%
COc1ccc(CCn2c(=S)[nH]c(=O)c3c(C)cc(C)nc32)cc1OC	·	-1%	·	·	16%
O=C1/C(=C/c2ccccc2Cl)SC(=S)N1CCCC(=O)N(CCO)c1ccccc1	4%	16µM*	-4%	6%	-12%
CCOc1ccc(C(=O)NCc2ccc3c(c2)OCO3)cc1OCC	0%	-20%	-1%	-16%	2%
O=C(Nc1ccccc1-c1nc2ccccc2[nH]1)c1ccc(S(=O)(=O)N2CCCCC2)cc1	-1%	?	0%	-12%	?
CN(C(=O)c1ccc(NC(=O)Cc2cccc(NC(=O)C3CCCN(C(=O)CCc4ccccc4)C3)c2)cc1)C1CCCC1 (centres undefined)	4%	15µM*	0%	-2%	-15%
Cc1oc2ccc(O)c(CN3CCCCCC3)c2c1C(=O)Nc1cccc(C(F)(F)F)c1	-4%	8%	·	·	-3%
c1csc(-c2nc(-c3ccc(-c4ccon4)s3)no2)c1	5.6µM*	?	-3%	-7%	2%
CCOC(=O)c1csc(NC(=O)c2ccccc2)n1	2%	?	10%	24%	7%
CCOC(=O)c1sc(NC(=O)CSc2n[nH]c(-c3ccccc3)n2)c(C#N)c1C	3%	23µM*	?	?	-23%
CC(C)(C)c1ccc(C(=O)Nc2ccc(NC(=O)c3ccco3)cc2)cc1	10%	9.2µM*	2%	1%	?
Cc1ccc(NC(=O)C2CCN(S(=O)(=O)c3c(C)noc3C)CC2)cc1	-1%	-4%	·	·	1%
CCOCCCNC(=S)N1CCN(c2nc(-c3ccccc3)cs2)CC1	0%	16µM*	1%	-13%	-16%
O=C(Nc1nnc(-c2ccccc2F)s1)Nc1ccccc1F	8.9µM*	10%	0%	0%	9%
COc1ccccc1NC(=S)NCc1ccccc1Cl	0%	3%	0%	7%	0%
COc1ccc(NC(=O)c2cnc[nH]2)cc1	0%	?	·	·	1%
C/C(Cl)=C\Cn1c(N2CCCC2)nc2c1c(=O)n(C)c(=O)n2C	-1%	?	2%	-6%	-10%
CCOP(=O)(OCC)C(NC(=O)Nc1ccc(Cl)c(Cl)c1)c1ccccc1 (centres undefined)	4%	5%	-1%	1%	-3%
CN(C)CCCN=c1cc(-c2ccccc2)oc2ccc(Cl)cc12	14µM*	5%	3%	-17%	11%
Clc1ccccc1-c1nn2c(-c3ccncc3)nnc2s1	0%	8.2µM*	3%	0%	-6%
SMILES	Nrf2 activator	Nrf2 inh	Rango complex inh	Rango release inh	A549 viability
Cc1ccccc1/C=C1\CCCc2ccccc2C1=O	?	?	-2%	10%	-6%
Cc1ccc(S(=O)(=O)N2CCOCC2)cc1NC(=O)CNCc1ccc(Cl)cc1Cl	0%	13µM*	4%	16%	0%
COc1ccc(CCn2c(C)cc(C(=O)CSc3nc(N)cc(=O)[nH]3)c2C)cc1	1%	18µM*	0%	0%	-5%[1.84 µM]
Cc1c(P(=S)(c2ccccc2)c2ccccc2)[n+]2ccccc2n1Cc1ccccc1	·	-18%	·	·	3%
Cn1ncc2c(O/N=C(\N)c3ccc(C(C)(C)C)cc3)ncnc21	-2%	18µM*	7%	0%	16µM*
COc1ccc(-c2cc(C(=O)NCc3ccccc3)c3c(-c4ccccc4)[nH]nc3n2)cc1	0%	?	·	·	6%
Cc1ccc(NS(=O)(=O)c2cc3c(cc2-c2ccsc2)NC(=O)CO3)cc1C	·	10%	·	·	3%
COC(=O)c1ccc(NC(=O)CSc2ccc(-c3sc(-c4ccccc4)nc3C)nn2)cc1	5%	1%	·	·	1%
COc1ccc(-c2nc(NC(=O)Cn3cnnn3)sc2C)cc1	1%	3%	2%	-2%	-2%
CCn1c(=O)c2sccc2n2c(CCCC(=O)Nc3ccc(Oc4ccccc4)cc3)nnc12	7%	-2%	·	·	-14%
S=c1[nH]nc(-c2ccco2)n1/N=C/c1cccc(Cl)c1	13µM*	-3%	7%	27%	3%
Cc1nnc(SCC(=O)N2CCOCC2)c2ccccc12	?	9.2µM*	3%	1%	1%
CCOc1ccc(N2CC(C(=O)NCCc3c[nH]c4ccc(OC)cc34)CC2=O)cc1 (centres undefined)	0%	-39%	4%	2%	-4%
CCN(CC)c1ccc(S(=O)(=O)N2CCOCC2)cc1NC(=O)CNCc1cccc(Cl)c1	-1%	26µM*	-4%	22%	?
Cc1[nH]n2c(=O)cc(-c3ccccc3Cl)nc2c1-c1ccccc1	-1%	18µM*	·	·	-18%
O=c1c2ccccc2nc(SCc2ccccc2)n1Cc1ccco1	4%	-26%	-4%	13%	-2%
Cc1ccc2ncnc(NCc3ccco3)c2c1	·	?	·	·	-9%
CN(C)S(=O)(=O)Oc1ccc(C(=O)Nc2cccc(C(F)(F)F)c2)cc1	0%	23µM*	0%	1%	?
CC(C)(C)c1ccc(C2Sc3ccccc3NC3=C2C(=O)c2ccccc23)cc1 (centres undefined)	-1%	18µM*	·	·	?
O=C(NCc1ccco1)c1ccc2c(c1)N(Cc1ccccc1)C(=O)CS2	5%	23µM*	0%	-8%	-1%
Cn1c(NC(=O)c2ccccc2NC(=O)C(C)(C)C)nc2ccccc21	-4%	16µM*	-3%	-2%	1%
Cc1ccc(S(=O)(=O)N(C)C)cc1NC(=O)Cn1c(CN2CCOCC2)nc2ccccc2c1=O	0%	2%	-3%	-6%	-2%
